Sampled rows, rich in hits. Any-hit rate of the full collection: about 2.6%.
uPA generation – cell surface uPA generation inhibition | cell surface uPA generation assay, qHTS | 0.31% of 330,000 active | AID 540303 | Potency, µM (doses to about 38.3 µM), for inactives: at the highest dose activity change, negative = inhibition, usual class: inhibitors; active means well fitted inhibition curve with a large enough effect; inconclusive means small, poorly fitted or top-dose-only effect; inactive means no such curve, though single readings can be large or run the other way; tested in mouse RAW 264.7 cells; further: potency means the concentration at half of the fitted maximal effect; on the % scale 0 is the no-effect control and ±100 the full control effect; nearly all actives have a fitted effect of over 55% in size
ATXN2 expr inh – reduces ATXN2 reporter expression in HEK-293 cells; Potency, µM (highest dose often 57 µM), for inactives: at the top dose activity change, negative = inhibition, hits mostly inhibitors; HEK-293 ATXN2-luciferase reporter, luminescence, 24 h; AID 1745845; 0.72% of 360,000 active; further: potency means the concentration at half of the fitted maximal effect; on the % scale 0 is the no-effect control and ±100 the full control effect; nearly all actives have a fitted effect of over 55% in size
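qHTS (up to 57 uM final) was run with 24 h compound exposure of reporter cells at 37 °C. Each well was multiplexed: SteadyGlo luminescence measured ATXN2-luciferase expression after a fluorogenic Gly-Phe-AFC viability readout (25 uM final).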
ATXN viability – cell viability loss in ATXN counter-screen. 0.49% of 400,000 active. AID 651635. S2 cells (HEK-293 line with an ATXN2-luciferase reporter) viability, CellTiter-Fluor protease fluorescence, 24 h. Potency, µM (top dose mostly 56.7 µM), actives largely listed as cytotoxic; further: potency means the concentration at half of the fitted maximal effect; nearly all actives have a fitted effect of over 40% in size
HepG2 viability – kills HepG2 cells in TGF-b inhibitor counter-screen; 0.76% of 410,000 active; Potency, µM (doses to about 46.1 µM), inactives show top-dose activity change, negative = cytotoxicity, most hits filed as cytotoxic; AID 588856; HepG2 CAGA-GFP viability, ATP luminescence, 18 h; further: potency means the concentration at half of the fitted maximal effect
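CellTiter-Glo luminescence gave cytotoxicity after 18 hours at 37 degrees C. The cells were HepG2 CAGA-GFP in 1% FBS DMEM, stimulated with 500 pg/mL TGF-beta after compound addition. %Activity was normalised to no-cell wells (complete cell-killing) and DMSO (no toxicity), and curves were fitted and classified.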
Giardia killer – kills Giardia lamblia | AID 540267 | activity change, % at 7.66 µM, hits read low | 0.15% of 340,000 active | Giardia lamblia trophozoite viability; in the data active means activity change below about -80%; inconclusive means between about -30% and that limit;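 further: parasites exposed to compound for two days anaerobically before the ATP read; on the % scale 0 is the no-effect control and ±100 the full control effect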
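Viability, read as ATP luminescence: trophozoites at 100 cells/well, compound added, 48 hrs anaerobic at 37 deg C, then 15-30 min room-temperature development before reading.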
TGFb inhibitor – blocks TGF-b signaling; HepG2 CAGA-GFP TGF-b/SMAD3 reporter, GFP fluorescence, 18 h; TGF-beta stimulated, 500 pg/mL final; Potency, µM (doses to about 46.1 µM), inactives show at the top dose activity, negative = inhibition, usual class: inhibitors; 1.2% of 410,000 active; AID 588855; further: potency means the concentration at half of the fitted maximal effect; on the % scale 0 is the no-effect control and ±100 the full control effect; nearly all actives have a fitted effect of over 65% in size
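Cell-based qHTS in HEPG2 carrying a CAGA-GFP Smad reporter; compounds added before 500 pg/mL final TGF-beta, 18 h incubation at 37 degrees C, GFP fluorescence quantified per cell by imaging cytometry.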
* = called active by the depositor; i = inactive; ? = inconclusive; . = no result given; ! = a repeat was not active; [ ] = another dose, or the depositor's remark. Unless noted, the call rests on the fitted dose curve; in most records, active means well fitted curve in the direction sought with a large enough effect; inconclusive means small, poorly fitted or top-dose-only effect, or another doubt; inactive means no such curve, though single readings can be large; an effect the other way counts as inactive or inconclusive.

SMILES | uPA generation | ATXN2 expr inh | ATXN viability | HepG2 viability | Giardia killer | TGFb inhibitor
C[C@@]12C=Cc3occc3[C@H]1CC[C@]13CC(=O)[C@@H](CC[C@H]12)C3 | . | . | . | -35% | 1 | ?
Nc1nc(N)c2cc(Sc3ccc(Cl)cc3)ccc2n1 | . | . | . | -114% | . | ?
OC1(c2cccnc2)CCN(Cc2ccc3c(c2)CN(Cc2cccc(C(F)(F)F)c2)CCO3)CC1 | . | . | i | . | . | .
COc1ccc(NC(=O)CN(C)C(=O)c2cccc(NS(=O)(=O)c3ccc(Br)cc3)c2)cc1 | -1% | -2% | ? | 0% | -10 | -16%
Cc1ccc(Cc2nc3ccccc3nc2SCC(=O)N2CCCCC2C)cc1 (stereo not given) | . | ? | ? | -37% | . | 16µM*
Nc1nc(-c2cccs2)c(NC(=O)c2ccccc2)s1 | 0% | ? | 22µM* | -74% | -4 | ?
CC1(C)CC(=O)CC2(C1)NCC(c1ccccc1)c1c2[nH]c2ccccc12 (stereo not given) | 1% | 2%[11.3 µM] | i | -15% | 4 | -17%
CC(C)C[C@H](NC(=O)c1[nH]cnc1C(=O)Nc1ccc(CNC(=O)OC(C)(C)C)cc1)C(=O)OCc1ccccc1 | -3% | 28µM* | ? | -42% | -20 | ?
OCCNCCSc1ccc(Cl)cc1 | -21% | . | i | -5% | 15 | 9%
COc1cc(/C=N/Nc2snc(SC)c2C#N)cc(OC)c1OC | -7% | 3.2µM* | ? | -25% | -7 | ?
Cn1c(=O)c2c(nc(CN3CCN(Cc4ccccc4)CC3)n2Cc2cccc(Cl)c2)n(C)c1=O | -27% | -24% | ? | -25% | 9 | -12%
Cn1c(/C=C/c2ccccc2)nc2ccccc21 | 4µM* | . | i | 4% | ? | -7%
O=S(=O)(NCCCCNS(=O)(=O)c1cccc2cccnc12)c1cccc2cccnc12 | . | . | . | -3% | . | -1%
Cc1ccc(-c2[nH][nH]c(=O)c(=O)c2N=Nc2ccccc2)cc1 | 4% | 5% | i | -1% | -92* | 8%
O=S1(=O)CCOC[C@H](CC2CCCCC2)N1Cc1ccccc1Br | 7% | -20% | i | 7.1µM*! | -2 | 13µM*
O=C(Nc1cccc(-c2csc(Nc3ccc(Cl)cc3)n2)c1)c1ccccc1 | ? | ? | 16µM* | -17% | 11 | ?
CCCCN(C)CCCNC(=O)C1CCN(c2nc3ccc(CC)cc3s2)CC1 | . | ? | . | 14µM* | . | ?
CC1CCc2c(sc(NC(=O)CSc3nc(N)cc(=O)[nH]3)c2C(N)=O)C1 (stereo not given) | -6% | ? | i | -5% | -15 | -18%
O=C(Cc1ccc(Cl)cc1)NN1C(=O)c2ccccc2C1=O | 5% | 1% | i | 2% | 4 | -15%
O=C(CCS(=O)(=O)c1ccccc1)N(CCCN1CCOCC1)c1nc2c(F)cccc2s1 | ? | ? | . | -73% | 1 | ?
COc1ccccc1CNc1nc(NCc2ccccc2OC)c2sccc2n1 | . | ? | ? | -52% | . | ?
C[n+]1ccc(/C=C/c2ccc(C=S)cc2)c2ccccc21 | . | . | . | -39% | . | 1%
CCNC1CCC(Nc2ccnc3cc(Cl)ccc23)CC1 (stereo not given) | -1% | ? | ? | -26% | -13 | -20%
Cc1ccc(NC(=O)COC(=O)c2c(-c3ccccc3)noc2C)cc1 | 8% | -19% | i | 4% | 3 | 1%
CCCCCCCCCCCCCCCC[N+](C)(C)CCN(Cc1ccc(OC)cc1)c1ncccn1 | ? | 35µM*! | 25µM*! | 10µM* | -10 | ?
SMILES | uPA generation | ATXN2 expr inh | ATXN viability | HepG2 viability | Giardia killer | TGFb inhibitor
COc1cc(-c2noc(C)c2C#Cc2ccsc2)cc(OC)c1OC | 2µM* | 0% | i | -20% | ? | 11µM*
CCOc1ccc(C(O)(CCC(C)C)C(CN2CCOCC2)c2ccccc2)cc1 (stereo not given) | 4% | -28% | i | -31% | 2 | ?
CCOC(=O)c1c(C)nc2c(c1-c1ccccc1)C(=O)c1ccccc1-2 | . | -5% | i | -8% | -8 | -18%
Cc1ccc(C)c(CN2CCC3(CCC(CNC(=O)c4ccnn4C)O3)CC2)c1 (stereo not given) | . | . | i | . | . | .
COc1ccc(C)cc1NC(=O)c1cc(S(=O)(=O)N2CCC(C)CC2)cn1C | . | -6% | i | -55% | . | -20%
CN(CCOc1cccc2ccccc12)Cc1ccccc1 | -8% | -1% | i | -1% | -16 | -18%
COc1ccccc1N1C(=O)N(C(C)=O)C2C1Nc1ccccc1N2C (stereo not given) | -24% | 25µM* | i | -88% | 17 | ?
COc1ccccc1CCC(=O)N1CCOc2c(cc(-c3cnc4ccccc4c3)cc2OC)C1 | . | . | i | . | . | .
COc1cccc(-c2ccc(O)c(CNCc3cccc(OC)c3OC)c2)n1 | . | . | i | . | . | .
CCSC(=O)N1CCN(/[N+]([O-])=N/Oc2ccc([N+](=O)[O-])cc2[N+](=O)[O-])CC1 | . | . | . | -108% | . | ?
Cc1ccc2c(CC(=O)N3CCOc4ccc(CN5CCOCC5)cc4C3)cc(=O)oc2c1 | . | . | i | . | . | .
Nc1ccc(C(=O)N/N=C/c2cn(Cc3ccccc3)c3ccccc23)cc1 | -4% | -18% | i | 0% | -2 | 2.8µM*
O=C(CCl)N(Cc1cc(=O)[nH]c2ccccc12)c1ccccc1 | ? | . | ? | -92% | 12 | 11µM*
COc1ccc(OC(=O)C(C)N2C(=O)c3ccccc3C2=O)cc1 (stereo not given) | -7% | -6% | i | 6% | 23 | -12%
c1ccc(COc2ccccc2CNC23CC4CC(CC(C4)C2)C3)cc1 | -12% | 16µM* | . | 10µM* | -14 | ?
COc1cc(=O)n2c(c1C(=O)NCc1ccco1)CCN(C(=O)c1cccnc1SC)CC2 | . | . | i | . | . | .
CC(CNC(=O)c1ccc(CSc2nc3ccncc3n2Cc2cccc(F)c2)cc1)c1ccccc1 (stereo not given) | . | -34% | ? | -20% | . | 10µM*
COC(=O)COc1ccc(-c2nnc(Nc3ccc(O)cc3)c3ccccc23)cc1 | . | ? | ? | 11µM* | . | ?
Nc1nc(N)c2cc(Sc3ccc4ccccc4c3)ccc2n1 | 2µM* | ? | ? | -179% | 13 | 11µM*
COc1ccccc1CNc1nc(NCC2CC2)nc2ccsc12 | . | ? | . | 10µM* | . | 13µM*
CCc1ccc(S(=O)(=O)ON2C(=O)c3ccccc3C2=O)cc1 | 1% | 30µM* | . | -3% | -29 | ?
COC(=O)C1CCCCN1Cc1ccc2c(c1)CN(Cc1cn[nH]c1-c1ccc(F)cc1)CCO2 (stereo not given) | . | . | i | . | . | .
COC(=O)c1cc(=O)n(Cc2cccs2)c(=Nc2ccc(F)cc2)s1 | ? | 21µM* | 27µM* | -73% | 8 | ?
Cc1ccc(N2C(=O)c3[nH]nc(-c4ccc(Cl)cc4)c3C2c2ccc(F)cc2)cc1 (stereo not given) | . | ? | . | 11µM* | . | ?
SCc1nc2ccccc2[nH]1 | . | . | . | -11% | . | 2%

Source: PubChem BioAssay (National Center for Advancing Translational Sciences (NCATS))
